Rows were chosen to be rich in hits. Some 2.5% of all compounds tested hit in one or more screens of this group.
RAD52 anneal inh: inhibitors of human RAD52 DNA annealing; P43351; recombinant RAD52 DNA annealing, FRET fluorescence; inhibition, % at 18.7 µM; 360,000 tested, 0.46% active;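 active = every replicate showing at least 50% inhibition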
NSD2 HMT inh: NSD2 (human) methyltransferase inhibition; NSD2 peptide methylation, AlphaScreen, 120 min; 310,000 tested, 0.54% active; AID 743445; O96028; inhibition, % at 12.5 µM; in the data active = inhibition above about 50%
MLL AF4-AF9 inh: MLL-AF4/AF9 protein interaction inhibition; 350,000 tested, 0.47% active; AlphaScreen, biotin-AF4 peptide binding to FLAG-AF9; inhibition, % at 10 µM; P42568; AID 651704;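 active = every replicate reaching a set inhibition limit, whatever the replicate mean, cut at about 25% in these data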
Target sequence (P42568 whole entry, looked up): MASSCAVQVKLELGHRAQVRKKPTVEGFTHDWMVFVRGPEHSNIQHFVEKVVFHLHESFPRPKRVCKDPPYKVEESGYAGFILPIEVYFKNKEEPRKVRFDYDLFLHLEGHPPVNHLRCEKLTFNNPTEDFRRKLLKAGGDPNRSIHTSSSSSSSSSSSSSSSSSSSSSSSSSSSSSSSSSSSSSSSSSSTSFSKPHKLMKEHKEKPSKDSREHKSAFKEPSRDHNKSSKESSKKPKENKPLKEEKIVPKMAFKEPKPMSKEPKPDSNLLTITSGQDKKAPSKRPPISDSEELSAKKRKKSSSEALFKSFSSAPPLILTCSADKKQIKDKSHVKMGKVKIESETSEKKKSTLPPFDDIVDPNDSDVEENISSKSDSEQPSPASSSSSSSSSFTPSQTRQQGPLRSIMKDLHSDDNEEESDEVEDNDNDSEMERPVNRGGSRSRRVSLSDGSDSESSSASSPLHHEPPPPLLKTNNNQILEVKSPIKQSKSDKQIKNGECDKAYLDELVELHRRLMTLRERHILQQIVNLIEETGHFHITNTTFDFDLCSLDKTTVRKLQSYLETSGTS
Casp6 inh: caspase-6 (human) enzyme inhibition | P55212 | purified caspase-6, Z-VEID-R110 cleavage fluorescence | inhibition, % at 12.5 µM | 350,000 tested, 0.53% active;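 active = mean inhibition across replicates at least about 35%, with every replicate also reaching that limit, limit read from the data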
Ecoli rRNA inh: inhibitors of bacterial rRNA selective over humanized ribosomes; E. coli WT GFP vs humanized-ribosome RFP mutants, fluorescence, 24 h; hits give low values; DMSO median 0, no signal -100; GFP signal change (wild-type ribosome), % (no concentration beside the values); 350,000 tested, 1.6% active; AID 720706;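 active = significant combined selectivity score with lowered wild-type GFP, culture density cut under 30%, mutant RFP and density less affected; inactive = any of these conditions unmet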
Large screens that a line does not name were inactive.

O=C(C1=C(Nc2ccccc2)c2ccccc2S(=O)(=O)N1)c1ccccc1	Ecoli rRNA inh -19
COc1ccc(N2CCN(C(=O)C(=O)c3cccc([N+](=O)[O-])c3)CC2)cc1	Ecoli rRNA inh -4.6 (no result: NSD2 HMT inh)
CO[C@H]1CN(C)C(=O)c2cc(NC(C)=O)ccc2OC[C@@H](C)N(C(=O)c2cnccn2)C[C@@H]1C	none (no result: RAD52 anneal inh, NSD2 HMT inh, MLL AF4-AF9 inh, Casp6 inh)
COc1ccccc1C#Cc1ccc2c(c1)O[C@H](CN(C)Cc1ccccc1)[C@H](C)CN([C@@H](C)CO)S2(=O)=O	none (no result: NSD2 HMT inh)
CC1CCCC(C)N1C(=O)COC(=O)c1cc([N+](=O)[O-])ccc1N1CCOCC1 (centres undefined)	none
Cc1noc(C)c1S(=O)(=O)Nc1ccc2c(c1)C(=O)N([C@@H](C)CO)C[C@@H](C)[C@H](CN(C)Cc1ccc(Cl)c(Cl)c1)OCCCC[C@@H](C)O2	Casp6 inh 78 (no result: NSD2 HMT inh)
C/C(=N\NC(=O)c1cc(-c2ccc(C)s2)[nH]n1)c1ccco1	Ecoli rRNA inh -35.4
Cc1ccc(C)c(S(=O)(=O)/N=C2\C=C(NS(=O)(=O)c3ccccc3)C(=O)c3ccccc32)c1	NSD2 HMT inh 97
C[C@@H]1CN([C@@H](C)CO)C(=O)c2cc(C#C[C@@H](C)O)cnc2O[C@@H]1CN(C)Cc1ccc(-c2ccccc2)cc1	none (no result: NSD2 HMT inh)
O=C1CSC(=Nc2ccc(Cl)cc2)N1Cc1ccco1	none
Cc1oc2c(cc(NS(=O)(=O)c3ccc(Cl)cc3)c3ccccc32)c1C(=O)O	none
NS(=O)(=O)c1ccc(CCNC(=O)c2cc([N+](=O)[O-])ccc2N2CCCCC2)cc1	Ecoli rRNA inh -17.1
CN(C)CCCNC(=O)C[C@H]1CC[C@H](NS(=O)(=O)c2ccc(F)cc2)[C@H](CO)O1	none (no result: NSD2 HMT inh)
C[C@H]1CN([C@@H](C)CO)C(=O)c2cc(C#CC3CCCC3)cnc2O[C@@H]1CN(C)C(=O)c1ccncc1	none (no result: RAD52 anneal inh, NSD2 HMT inh, MLL AF4-AF9 inh, Casp6 inh)
COc1ccccc1NC(=S)N(Cc1cccnc1)Cc1ccco1	none
O=C(Cc1ccccn1)NCC[C@H]1CC[C@H](NC(=O)CN2CCOCC2)[C@@H](CO)O1	none (no result: NSD2 HMT inh)
C[C@@H]1CCCCO[C@@H](CN(C)CC2CC2)[C@H](C)CN([C@H](C)CO)C(=O)c2cc(NC(=O)c3ccccc3)ccc2O1	none (no result: NSD2 HMT inh)
CCCC(=O)N/C(N)=N/c1nc(C)c2cc(C)ccc2n1	none
CC1CCC(C(C)C)C(OC(=O)Cn2c(-c3ccc(F)cc3)[n+](C)c3ccccc32)C1 (centres undefined)	none
Cc1ccc(/C=C2\C(=N)N3N=C(CC(=O)N4CCOCC4)SC3=NC2=O)o1	Casp6 inh 38
COC(=O)c1ccc(C)c(NC(=O)CSc2sc3c(O)cc(=O)[nH]c3c2C#N)c1	Casp6 inh 54
O=C(COc1nsnc1N1CCOCC1)N/N=C/c1ccccc1O	Ecoli rRNA inh -22
CC1CCN(C2=C(NS(=O)(=O)c3ccc(Cl)cc3)C(=O)c3ccccc3C2=O)CC1	none
CSc1sc(C(=O)Nc2ccc(F)cc2F)c2c1C=CCC2	Ecoli rRNA inh -26
C[C@@H]1CN([C@@H](C)CO)C(=O)c2c(c3ccccc3n2C)-c2ccccc2CO[C@@H]1CN(C)S(=O)(=O)c1cn(C)cn1	none (no result: NSD2 HMT inh)
COc1ccsc1C(=O)Nc1ccc(F)cc1F	none
O=C(C[n+]1cccc(CNC(=O)c2ccc(OC(F)F)cc2)c1)Nc1cccc(C(F)(F)F)c1	none (no result: RAD52 anneal inh, MLL AF4-AF9 inh, Casp6 inh, Ecoli rRNA inh)
CN1c2ccc(Br)cc2[C@H]2[C@H](CCN2C(=O)Nc2ccccc2F)[C@H]1CO	none (no result: NSD2 HMT inh)
CC(CCCN(C)C)C(Cc1ccccc1)c1ccccc1 (centres undefined)	Ecoli rRNA inh -47
COC(=O)c1cccc(NC(=S)Nc2ccc(Cl)c(Cl)c2)c1	Ecoli rRNA inh -48
C[C@@H]1CCCCO[C@@H](CN(C)Cc2ccncc2)[C@H](C)CN([C@H](C)CO)C(=O)c2cc(NC(=O)Nc3cccc4ccccc34)ccc2O1	none (no result: NSD2 HMT inh)
NS(=O)(=O)c1ccc(CCNC(=O)/C=C/c2ccc([N+](=O)[O-])cc2)cc1	Ecoli rRNA inh -17.9
COc1ccc(C2=NN(C(C#N)c3ccc(OC)cc3)C(c3ccccc3)C2)cc1 (centres undefined)	MLL AF4-AF9 inh 29
Oc1ccc(/C=N/Nc2ccc(Cl)nn2)c(O)c1O	Casp6 inh 48 (no result: NSD2 HMT inh)
O=C(NCCN1CCCCC1)Nc1ccc(Br)cc1	Ecoli rRNA inh -32
CC(=O)N(C)C[C@@H]1Oc2ccc(N)cc2CC(=O)N(C)C[C@@H]1C	none (no result: RAD52 anneal inh, NSD2 HMT inh, MLL AF4-AF9 inh, Casp6 inh)
Cn1c(O)c(C2=c3ccccc3=NC2=O)[nH]c1=S	none (no result: RAD52 anneal inh, MLL AF4-AF9 inh, Casp6 inh, Ecoli rRNA inh)
O=C(/C=C/c1ccc(Cl)cc1)NC1CC2CCC1C2 (centres undefined)	none
O=S(=O)(CCN1C=CC(C(F)(F)F)=NCC1)c1ccc(Cl)cc1Cl	MLL AF4-AF9 inh 43.9 (no result: Ecoli rRNA inh)
O=C(OC(C(=O)NCc1cccs1)c1ccccn1)c1cccs1 (centres undefined)	none (no result: RAD52 anneal inh, MLL AF4-AF9 inh, Casp6 inh, Ecoli rRNA inh)
CN1CCN(CC(O)Cn2c3ccccc3c3ccccc32)CC1 (centres undefined)	none
O=[N+]([O-])c1ccc(Sc2ccccc2Cl)nc1	none (no result: RAD52 anneal inh, MLL AF4-AF9 inh, Casp6 inh, Ecoli rRNA inh)
CCOC(=O)N1CCC(N2Cc3cccc(C(=O)Nc4ccc(N(CC)CC)cc4C)c3C2=O)CC1	MLL AF4-AF9 inh 42.7
CN(c1ncc(C(F)(F)F)cc1Cl)n1cc(C(N)=O)c2ccccc2c1=O	NSD2 HMT inh 110.1 (no result: RAD52 anneal inh, MLL AF4-AF9 inh, Casp6 inh, Ecoli rRNA inh)
COc1ccc(C#Cc2ccc([C@@H]3[C@H](CO)N4CCCCN(C)C[C@@H]34)cc2)cc1	RAD52 anneal inh 63.3 (no result: NSD2 HMT inh)

Assay outcomes deposited in PubChem by Broad Institute.
